About 14,000 (4.5%) of roughly 310,000 compounds showed an effect of 50% or more. Effects have a minus sign here. For the sample, strong results were picked, then their nearest neighbours and some compounds at random.
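Further: peak tail current of the secondary pulse compared with the same well before compound.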

This assay deals with human ether-à-go-go-related gene (hERG) potassium channel (human, UniProt Q12809). Description: primary screen, population patch clamp on CHO cells stably expressing hERG; higher = less effect of the substance.
Chain of human ether-à-go-go-related gene (hERG) potassium channel (Q12809 whole entry, looked up): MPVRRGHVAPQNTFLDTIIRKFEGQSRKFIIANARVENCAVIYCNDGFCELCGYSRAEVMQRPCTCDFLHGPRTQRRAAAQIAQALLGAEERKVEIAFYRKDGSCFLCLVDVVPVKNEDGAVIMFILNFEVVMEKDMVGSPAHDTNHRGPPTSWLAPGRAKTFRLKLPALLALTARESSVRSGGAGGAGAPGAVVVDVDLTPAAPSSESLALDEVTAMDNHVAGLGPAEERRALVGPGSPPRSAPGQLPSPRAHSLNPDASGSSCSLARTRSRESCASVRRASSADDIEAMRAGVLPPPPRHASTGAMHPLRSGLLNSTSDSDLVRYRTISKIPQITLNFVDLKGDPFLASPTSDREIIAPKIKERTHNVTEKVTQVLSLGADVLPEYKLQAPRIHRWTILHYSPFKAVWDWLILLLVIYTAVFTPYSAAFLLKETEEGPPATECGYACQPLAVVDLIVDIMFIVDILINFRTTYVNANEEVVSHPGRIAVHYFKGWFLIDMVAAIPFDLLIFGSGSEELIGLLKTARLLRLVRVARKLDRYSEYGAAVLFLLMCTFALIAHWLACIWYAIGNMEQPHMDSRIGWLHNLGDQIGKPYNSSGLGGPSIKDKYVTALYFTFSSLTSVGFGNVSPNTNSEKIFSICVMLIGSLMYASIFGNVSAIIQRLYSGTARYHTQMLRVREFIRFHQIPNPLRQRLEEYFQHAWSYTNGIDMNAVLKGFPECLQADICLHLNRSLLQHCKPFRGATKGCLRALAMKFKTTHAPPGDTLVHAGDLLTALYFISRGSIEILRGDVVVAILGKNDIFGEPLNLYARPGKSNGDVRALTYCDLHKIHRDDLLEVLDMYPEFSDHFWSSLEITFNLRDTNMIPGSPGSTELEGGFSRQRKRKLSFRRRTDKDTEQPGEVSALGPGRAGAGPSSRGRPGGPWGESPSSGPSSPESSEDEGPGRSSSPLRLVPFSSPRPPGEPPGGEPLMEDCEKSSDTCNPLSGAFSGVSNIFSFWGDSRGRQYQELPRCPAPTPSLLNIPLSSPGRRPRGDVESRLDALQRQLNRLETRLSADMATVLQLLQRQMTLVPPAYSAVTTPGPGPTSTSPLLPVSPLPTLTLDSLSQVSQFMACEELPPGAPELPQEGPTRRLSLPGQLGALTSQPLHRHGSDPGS
For the compound `O=C(c1cccnc1)N1CCN(c2c(Cl)cccc2[N+](=O)[O-])CC1`, the “hERG current change (%, negative = inhibition) at 10uM” value is -46%.
In the case of `C[C@H](NC(=O)c1nc[nH]c1C(=O)N1CCN(C(=O)OC(C)(C)C)CC1)c1ccccc1` it was 12.4%; in that of `Cc1ccc(/C=C/C(=O)N2CCN(c3ccc(F)cc3)CC2)o1`, -15.8%.
For the compound `Cl.Fc1ccc(C(c2nnnn2Cc2cccs2)N2CCN(C3CCCC3)CC2)cc1` (centres unmarked), the “hERG current change (%, negative = inhibition) at 10uM” value is recorded as -67.4%.
For the compound `COCc1cc(=O)n2[nH]cc(-c3ccccc3)c2n1`, the “hERG current change (%, negative = inhibition) at 10uM” value is 9.45%.
For `Cc1[nH]c(=O)[nH]c(=O)c1S(=O)(=O)N1CCOCC1`, the “hERG current change (%, negative = inhibition) at 10uM” value is listed as 3.26%.
The value for `COc1ccc(OCC(=O)Nc2ccccc2N2CCN(C)CC2)cc1` was -38.6%.
In the case of `Cc1c(/C=N/NC(N)=O)c2ccccn2c1C(=O)c1ccncc1.Cl` it was -54.9%; in that of `CCCCC(=O)NC(c1ccc(OC)c(OC)c1)c1c(O)ccc2ccccc12` (centres unmarked), -13.7%; in that of `COc1ccc(CNC(=O)COC(=O)c2ccco2)cc1`, 28.3%.
With `Cn1nc(-c2ccc(NCCO)c([N+](=O)[O-])c2)c2ccccc2c1=O`, the “hERG current change (%, negative = inhibition) at 10uM” value was determined as -2.29%.
In the case of `Cc1nc2ccc([N+](=O)[O-])cc2c(=O)n1Cc1ccc(Cl)cc1` it was -4.6%.
As for `CS(=O)(=O)c1ccccc1C(=O)Nc1cc2c(cc1C(=O)O)OCCCO2`, the “hERG current change (%, negative = inhibition) at 10uM” value is recorded as -57.3%.
For the compound `COc1ccc(CC(=O)NNC(=O)CCc2ccccc2)cc1OC`, the “hERG current change (%, negative = inhibition) at 10uM” value is listed as 14.8%.
In the case of `Cn1c(=O)[nH]c(=O)c2c1nc(N1CCN(Cc3ccccc3)CC1)n2CCCc1ccccc1` it was -31.9%; in that of `CCN(CC)CCn1c2c(c(SCC(=O)Nc3ccc(C)c(F)c3)nc1=O)CCCC2`, -70.1%.
The value for `CC1CCC2(CC1)NC(=O)N(CC(=O)Nc1ccc3[nH]c(=O)[nH]c3c1)C2=O` (centres unmarked) was 0.0265%.
The value for `CCOC(=O)N1CCN(c2c(N3CC=C(c4ccccc4)CC3)c(=O)c2=O)CC1` was -51.9%; that for `O=c1cc(Nc2ccc3c(c2)OCCO3)[nH]c(=O)n1-c1ccc(Br)cc1` was 14.3%.
For `CC(C)(C)n1cn[nH]c1=S`, the “hERG current change (%, negative = inhibition) at 10uM” value is given as 22%.
The value for `OC1CCN(Cc2cn(Cc3ccccc3)nc2-c2cc3ccccc3o2)CC1` was -50.7%; that for `COC(=O)C1=C(c2ccc3ccccc3c2)C[C@@H]2CC[C@H]1N2C(=O)N1CCCCC1` was 2.21%.
The value for `CCCn1c(N)c(Sc2ccc([N+](=O)[O-])cc2)c(=O)n(CCC)c1=O` was -83.8%.
In the case of `Cc1nn(Cc2ccccc2Cl)c(Cl)c1C(=O)O` it was 8.83%.
In the case of `O=C(NCCCN1CCN(c2ccc(F)cc2)CC1)C1CCCN(c2ncnc3c2nc2n3CCCCC2)C1` (centres unmarked), the “hERG current change (%, negative = inhibition) at 10uM” value is -66.3%.
In the case of `CC(=NCc1ccco1)c1c(C)[nH]n(-c2nc3ccccc3s2)c1=O` it was 3.78%; in that of `Cc1ccc(CN2CC(C(=O)N(C)CC(=O)Nc3cccc(F)c3)CC2=O)cc1` (centres unmarked), -7.16%.
As for `Cc1ccnn1-c1ccc(C(=O)N2CCCN(S(=O)(=O)c3ccc(F)cc3)CC2)cc1`, the “hERG current change (%, negative = inhibition) at 10uM” value was -69.7%.
The value for `N/C(=N\OC(=O)COc1ccccc1)c1ccccn1` was 13.6%; that for `Cc1ccc(C(=O)N2CCCCC2)cc1S(=O)(=O)N1CCCC1` was 5.55%; that for `CC(C)(C)c1ccc(SCCc2ccncc2)cc1` was 3.48%.
Consider `CNC(=O)COC(=O)CCC(=O)c1ccc(Cl)cc1`, for which the “hERG current change (%, negative = inhibition) at 10uM” value is given as 7.45%.
On to `O=C(Nc1ccc(N2CCCC2)c(Cl)c1)c1ccc2c(c1)OCCO2`, for which the “hERG current change (%, negative = inhibition) at 10uM” value is given as 11.8%.
The value for `COc1ccccc1CNC(=O)COC(=O)Cc1ccc(F)cc1` was 8.81%; that for `Cc1ccc(-c2nc(C#N)c(NCCCn3ccnc3)o2)cc1` was -21.9%.
In the case of `COCCCNC(=O)C1CCN(C(=O)c2oc3cc4sc(N(C)C)nc4cc3c2C)CC1` it was 7.03%; in that of `CCn1c(COc2ccccc2)nnc1SCC(=O)Nc1ccc2c(c1)OCCO2`, -6.9%.
In the case of `CCOC(=O)C(C)/C(C)=N/NC(N)=S` (centres unmarked) it was 14.4%.
`CCCCn1c(SCc2cccnc2)nc2c1c(=O)n(C)c(=O)n2C`: the “hERG current change (%, negative = inhibition) at 10uM” value is reported as -28%.
The value for `O=C(NCc1ccc2c(c1)OCO2)C1(S(=O)(=O)c2ccccc2)CC1` was 13.4%.
Consider `COc1cc(NC(=O)Cc2cccs2)c(C(=O)O)cc1OC`, for which the “hERG current change (%, negative = inhibition) at 10uM” value came out at 21.7%.
The value for `O=c1cc(O)c(-c2cccc(C(F)(F)F)c2)c(Cl)[nH]1` was 22.5%.
In the case of `O=C(NCCCO)/C(=C/c1ccc(-c2cccc([N+](=O)[O-])c2)o1)NC(=O)c1ccccc1` it was -31.5%; in that of `COc1ccc(N=CC2=C(O)c3ccccc3C2=O)cc1`, 11.1%; in that of `Cc1cccc(NC(=S)N2CCN(C(=O)c3ccco3)CC2)c1`, -9.36%.
In the case of `Cc1cccc(C)c1NC(=O)C1(C)c2cccc[n+]2CC(=O)N1Cc1cccs1.[I-]` (centres unmarked) it was 6.18%; in that of `CNC(=S)NNC(=O)c1cccn(Cc2ccccc2)c1=O`, 19%; in that of `O=C(C1=C[C@H](c2csc3ccccc23)C[C@H](OCc2ccc(CO)cc2)O1)N1CCN(Cc2ccc3c(c2)OCO3)CC1`, 12.4%.
As for `CCOc1ccc(OCC(=O)N2CCC3(CC2)CC(=O)c2ccccc2O3)cc1`, the “hERG current change (%, negative = inhibition) at 10uM” value is given as -94.6%.
The value for `COc1ccc2cc1Oc1ccc(cc1)C[C@H]1c3cc(c(OC)cc3CCN1C)Oc1c(O)c(OC)cc3c1[C@H](C2)N(C)CC3` was -47.7%.
In the case of `CCC1(c2ccccc2)NC(=S)N(c2ccc(C)cc2)N1` (centres unmarked) it was 22%; in that of `CCOc1ccccc1CNC(=O)C1CCCN(c2ncnc3c2nc2n3CCCCC2)C1` (centres unmarked), -51.6%.
The value for `CCN(CC)CCn1c(NC(=O)c2ccc(Cl)cc2)nc2ccccc21` was -31.5%; that for `Cn1c(N)c(C(=O)COC(=O)/C=C/c2ccc(OC(F)F)cc2)c(=O)n(C)c1=O` was 3.23%; that for `Cc1ccc2nc(NC(=O)CSCC(=O)OCC(=O)c3ccc(Br)cc3)sc2c1` was 16.5%.
As for `COc1ccc(CNCC(O)(c2ccccc2)c2ccc(Cl)cc2)cc1` (centres unmarked), the “hERG current change (%, negative = inhibition) at 10uM” value was -68.8%.
For `CCOc1ncccc1C(=O)OCC(=O)c1cc(C)n(Cc2ccco2)c1C`, the “hERG current change (%, negative = inhibition) at 10uM” value is recorded as -7.34%.
In the case of `CCN(CC)S(=O)(=O)c1ccc2c(c1)nc(SCc1nc3ccsc3c(=O)[nH]1)n2CC` it was -30.8%.
In the case of `CCN(CC)C(=O)CSc1nc2cc(OC)c(OC)cc2c(=O)n1Cc1ccc(Cl)cc1` it was -77%; in that of `O=C(C(Cc1ccccc1)n1cccc1)N1CCN(C2CCCCC2)CC1` (centres unmarked), -56.6%; in that of `Cl.Fc1ccccc1COc1ccccc1CNCc1ccncc1`, -44%.
The value for `COc1ccc(Cc2c(O)nc(SCC(=O)NC34CC5CC(CC(C5)C3)C4)[nH]c2=O)cc1` was 4.4%.
In the case of `Cc1c(-c2cccc(Cl)c2)nc2ccccc2c1C(=O)NC1CC1`, the “hERG current change (%, negative = inhibition) at 10uM” value is -60.6%.
In the case of `Cc1cccc2cc(C(c3nnnn3Cc3ccccc3)N3CCN(c4ccccc4)CC3)c(=O)[nH]c12` (centres unmarked) it was -29.1%; in that of `CC(C)CCn1c(=O)c2ccccc2n2c(CN3CCOCC3)nnc12`, -11.9%; in that of `CCc1ccc(CC2(O)CC(C)N(C)CC2C)cc1` (centres unmarked), -29.7%.
The value for `CCn1ncc([C@@H]2C[C@H]3CN(Cc4cccc(Cl)c4)C(=O)[C@]34CCCN24)c1C` was -33%.
The value for `CC(=O)Nc1ccc(/C=N/N2C(=O)NC(C)(c3ccc(OC(F)F)cc3)C2=O)cc1` (centres unmarked) was -10.5%; that for `COC(=O)Cn1cc(C(=O)C2CC2)c2ccccc21` was 2.2%.
With `Cc1ccc(SCC(=O)OCC(=O)N(C)CC(=O)Nc2ccc(F)cc2)cc1C`, the “hERG current change (%, negative = inhibition) at 10uM” value is on record as -38.7%.
In the case of `CCOC(=O)N1CCN(C(=O)COc2ccc3oc4c(c3c2)CCCC4)CC1` it was -50.6%.
The value for `Cc1cc(OC(C)C(=O)N[C@H](C(=O)O)c2ccccc2)c2c3c(c(=O)oc2c1)CCC3` (some centres unmarked) was -3.23%.
The value for `Cc1ccc(S(=O)(=O)NCCNC(=O)c2ccccc2)cc1` was 12.4%; that for `CCOc1ccc(S(=O)(=O)NC2CC2)cc1` was 4.15%.
Take `COc1ccc(/C=C2\SC(=O)N(CC(=O)NCCCn3ccnc3)C2=O)cc1`: the “hERG current change (%, negative = inhibition) at 10uM” value is recorded as -44.5%.
In the case of `Cc1cc(N2C(=O)C(O)=C(C(=O)c3ccco3)C2c2ccc(Cl)cc2)no1` (centres unmarked) it was -6.77%.
The value for `CCN(CC)CCOC(=O)c1ccc(Cl)cc1.Cl` was -42.7%.
In the case of `O=C(/C=C/c1ccccc1)Nc1cc(S(=O)(=O)N2CCOCC2)ccc1N1CCCC1` it was -1.04%; in that of `CC(C)C(=O)Nc1ccccc1C(=O)OCC(=O)c1ccc2c(c1)OCCO2`, -10.4%.
Turning to `COc1ccccc1NC(=O)Cc1coc2cc(C)ccc12`, the “hERG current change (%, negative = inhibition) at 10uM” value is -13.1%.
In the case of `O=C(NCCC(=O)N(Cc1ccco1)Cc1cccs1)c1ccccc1Cl`, the “hERG current change (%, negative = inhibition) at 10uM” value was -16.5%.
In the case of `O=C(O)C(=O)O.Oc1ccccc1NCC(O)Cn1ccc2ccccc21` (centres unmarked) it was 13.4%; in that of `O=C(c1ccccc1)c1ccc(OC(=O)N2CCCC2)cc1`, -11%.
In the case of `COc1ccc([C@@H]2C[C@@H](c3ccccc3)Oc3c(C)ccc(C(C)C)c32)cc1` it was 13.3%; in that of `Cc1cccc(CN2CCC(CNC(=O)Cn3ncc4c([nH]c5ccccc54)c3=O)CC2)c1`, -23.1%.
The value for `O=C(Nc1ccc2c(c1)nc1n2CCCCC1)c1cc(S(=O)(=O)N2CCOCC2)ccc1Cl` was -15.5%.
For the compound `Nc1nc(CN2CCN(C(=O)c3ccco3)CC2)nc(Nc2cccc(Cl)c2)n1`, the “hERG current change (%, negative = inhibition) at 10uM” value is on record as -78.6%.
The value for `CN1CCN(C(=O)Nc2ccc3c(c2)N(C)C(=O)c2ccccc2S3)CC1` was 8.57%.
`Cc1nc(Cc2nnc(SCC(=O)N(C)c3ccccc3)o2)cs1`: the “hERG current change (%, negative = inhibition) at 10uM” value is given as 15.9%.
Regarding `CC(OC(=O)/C=C/c1ccco1)C(=O)Nc1cccc([N+](=O)[O-])c1` (centres unmarked), the “hERG current change (%, negative = inhibition) at 10uM” value is on record as 6.57%.
As to `CCN1C(=O)[C@H]2[C@@H](c3ccc(C)cc3)N3C(=O)N(c4ccccc4)C(=O)[C@@]3(CC)[C@H]2C1=O`, the “hERG current change (%, negative = inhibition) at 10uM” value was determined as 3.81%.
In the case of `O=C(Nc1cc(S(=O)(=O)N2CCCCC2)ccc1Cl)c1ccncc1` it was -50.2%.
In the case of `CN1CCN(c2oc(-c3ccccc3)nc2S(=O)(=O)c2ccc(Br)cc2)CC1` it was -68.6%; in that of `OCCC1CN(Cc2ccccc2-c2ccco2)CCN1Cc1ccccc1` (centres unmarked), -35.7%.
For the compound `CC1(C)Cc2nc3oc4c(=O)n(CC(=O)Nc5ccccc5)cnc4c3cc2CO1`, the “hERG current change (%, negative = inhibition) at 10uM” value is 5.24%.
The value for `Cc1csc(NC(=O)CSc2ccc(-c3ccccn3)nn2)n1` was -73.6%; that for `CC1CCCC(C)N1NC(=S)Nc1ccc(OC(F)F)cc1` (centres unmarked) was -68.3%; that for `O=C(c1cc(-c2ccccc2)on1)N1CCCc2ccccc21` was -18.1%.

These data come from paper PMC4336329 (PLoS ONE, 2015).
